Screen size: about 190,000 compounds; about 4,100 (2.2%) were called active. The entries come from a sample that favours actives as a whole. Unmarked numbers belong to inactive results.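 How the source made its calls: active means thallium flux slope and its plate-corrected score both differing from the plate sample mean at a set confidence after two filtering rounds, in either direction; inactive means the rest.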
Target: Solute carrier family 12 member 5 (Homo sapiens) (UniProt Q9H2X9)
Assay: KCC2 cotransporter modulators, thallium flux, primary screen, cell-based, HEK293 KCC2, FluoZin-2 fluorescence, MLSMR (AID 1456);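 further: slope of fluorescence scaled to starting intensity during 10 to 20 s after thallium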
Details: KCC2 cells, thallium flux FluoZin-2 fluorescence; at 10 µM

Chain of Solute carrier family 12 member 5 (Homo sapiens) (Q9H2X9 whole entry, looked up): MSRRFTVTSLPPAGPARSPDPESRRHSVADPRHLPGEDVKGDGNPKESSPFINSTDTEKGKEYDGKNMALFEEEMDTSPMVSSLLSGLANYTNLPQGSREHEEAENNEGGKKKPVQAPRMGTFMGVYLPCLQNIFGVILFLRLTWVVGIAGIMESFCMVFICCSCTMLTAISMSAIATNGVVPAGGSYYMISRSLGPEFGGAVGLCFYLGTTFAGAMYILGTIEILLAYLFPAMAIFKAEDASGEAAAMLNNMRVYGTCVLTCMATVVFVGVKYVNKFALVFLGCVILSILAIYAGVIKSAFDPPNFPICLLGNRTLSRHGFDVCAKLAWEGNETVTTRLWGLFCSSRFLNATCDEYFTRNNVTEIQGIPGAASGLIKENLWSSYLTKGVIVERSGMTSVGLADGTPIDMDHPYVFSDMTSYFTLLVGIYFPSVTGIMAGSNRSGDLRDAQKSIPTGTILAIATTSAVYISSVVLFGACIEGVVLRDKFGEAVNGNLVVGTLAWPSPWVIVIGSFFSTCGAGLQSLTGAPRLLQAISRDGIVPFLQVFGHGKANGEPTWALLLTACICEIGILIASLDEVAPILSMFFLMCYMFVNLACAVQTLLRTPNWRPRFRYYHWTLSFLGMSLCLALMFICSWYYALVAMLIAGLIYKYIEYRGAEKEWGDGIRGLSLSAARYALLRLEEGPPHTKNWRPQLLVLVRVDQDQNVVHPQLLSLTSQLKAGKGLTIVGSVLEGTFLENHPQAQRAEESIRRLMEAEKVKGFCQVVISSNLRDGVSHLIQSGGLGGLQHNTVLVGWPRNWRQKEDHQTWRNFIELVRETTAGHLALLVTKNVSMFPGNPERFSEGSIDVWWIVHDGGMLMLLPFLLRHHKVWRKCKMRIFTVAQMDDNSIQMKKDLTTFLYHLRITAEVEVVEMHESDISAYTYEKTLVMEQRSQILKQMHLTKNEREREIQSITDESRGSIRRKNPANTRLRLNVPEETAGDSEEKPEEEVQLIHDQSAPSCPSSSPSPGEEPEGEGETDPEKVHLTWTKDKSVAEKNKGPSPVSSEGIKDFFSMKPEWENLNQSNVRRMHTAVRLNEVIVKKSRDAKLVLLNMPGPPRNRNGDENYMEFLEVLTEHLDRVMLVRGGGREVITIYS

Row | Compound | B-score of Tl+ flux slope (higher = more flux/activation; lower = inhibition)
1 | Cc1cccc(NC(=O)Nc2nnc(-c3ccccc3)o2)c1 | 2.01
2 | S=c1ccc2ccccc2[nH]1 | 29.1 (active)
3 | C[C@@H](C(=O)Nc1ccc2ccccc2c1)[C@@H]1C[C@@]1(C)[C@@H](NC(=O)c1cccnc1)c1ccccc1 | -2.53 (active)
4 | Cc1cccc(NC(=S)NC(=O)c2ccc(Br)o2)c1 | 143 (active)
5 | Cc1cc(C)nc(SCC(=O)N(C)C)n1 | -0.609
6 | CCc1c(C)nc2c(-c3ccccc3)c(C)nn2c1Nc1ccc(NC(C)=O)cc1 | 0.635
7 | C=CCNC(=S)NNC(=O)c1cc(Cl)ccc1OC | -0.352
8 | COc1cc(NC(=O)c2cccnc2SC)cc(OC)c1 | 0.553
9 | O=C1NC(c2cccc(Cl)c2)Nc2ccccc21 (stereo not given) | 0.445
10 | NS(=O)(=O)c1ccc(NC2=CC(c3ccc(F)cc3)N(c3ccc(S(N)(=O)=O)cc3)C2=O)cc1 (stereo not given) | -4.18
11 | O=C(NCc1ccc(F)cc1)C1CCC(CNc2c(N3CCOCC3)c(=O)c2=O)CC1 (stereo not given) | 1.21
12 | Cc1cc(N2CCN(c3ccc(F)cc3)CC2)n2ncnc2n1 | 0.197
13 | O=C(Nc1ccc2ccccc2c1)/C(=C/c1cccc(Br)c1)NC(=O)c1ccco1 | -1.51
14 | O=C(CCCN1C(=O)/C(=C\c2ccccc2)SC1=S)Nc1ccccc1O | 0.281
15 | COc1ccc(NS(=O)(=O)c2ccc(N3CCOCC3)c(NC(=O)c3ccccc3Br)c2)cc1 | -1.53
16 | Cc1ccc(/C=N/NC(=S)NC2CCCCC2)o1 | 13.3 (active)
17 | CCOc1ccc(C2NC(=S)NC3=C2CCc2ccccc23)cc1 (stereo not given) | 0.359
18 | Cc1ccc(F)cc1NC(=O)N1CCCN(c2ccc(C(F)(F)F)cn2)CC1 | 0.46
19 | Cc1ccc(C2CC(c3cccc(C)c3)n3nc(N)nc3N2)cc1 (stereo not given) | 1.35
20 | Cc1cc2cc(CN(Cc3cccs3)Cc3nnnn3CC3CCCO3)c(=O)[nH]c2cc1C (stereo not given) | -1.28
21 | C/C(=N\NC(=S)NC1CCCCC1)c1ccc(C)o1 | 13.6 (active)
22 | CC(C)Oc1ccc(Cc2n[nH]c(=S)n2Cc2ccccc2)cc1Cl | 0.809
23 | O=C(CCCOc1ccc(Cl)cc1Cl)NNC(=O)C1CCC1 | -0.669
24 | Cc1ccc(-c2nc(C#N)c(NCCCn3ccnc3)o2)cc1 | -0.3
25 | Cc1cs/c(=N\N=C\c2ccc(O)cc2)n1Cc1ccco1 | -4.66 (active)

Row | Compound | B-score of Tl+ flux slope (higher = more flux/activation; lower = inhibition)
26 | CCOC(=O)c1c(C)[nH]c(C)c1C(=O)CSc1nc(N)cc(N)n1 | 6.26 (active)
27 | S=c1nccc(-c2cc(Cl)sc2Cl)[nH]1 | 7.16 (active)
28 | CCc1ccc(Nc2nnc(SCC(=O)c3ccc4c(c3)NC(=O)CO4)s2)cc1 | -5.32 (active)
29 | CCOC(=O)c1c(NC(=O)C2(C)Cc3ccccc3C(=O)O2)sc2c1CCCC2 (stereo not given) | 1.05
30 | NNC(=O)c1ccc(COCC(F)(F)C(F)F)cc1 | 0.0302
31 | CC(=O)N(OCc1ccc(OC(C)C)c(Cl)c1)C(C)=O | 0.219
32 | Cc1coc2cc3oc(=O)c(CCC(=O)O)c(C)c3cc12 | -0.564
33 | O=C(NC1(C(F)(F)F)NC(=O)N(C2CCCCC2)C1=O)c1ccco1 (stereo not given) | 0.89
34 | Cn1c(C(=O)NCCCN2CCN(c3cccc(Cl)c3)CC2)cc2c(=O)n(C)c3ccccc3c21 | 0.0429
35 | CCn1c(SCc2ccccc2)nc2c(c1=O)SCC2 | -2.99 (active)
36 | O=c1c2ccccc2cnn1Cc1n[nH]c(=S)n1-c1ccccc1F | 0.755
37 | CC1=NNC(=O)C1CCC(=O)N/N=C(\C)c1ccc(Cl)cc1 (stereo not given) | -0.012
38 | NS(=O)(=O)c1ccc(NC(=S)NC(=O)c2cccc(Br)c2)cc1 | 1.13
39 | N#Cc1nc(-c2ccc(OCc3ccccc3)cc2)oc1NCCCN1CCOCC1 | 0.37
40 | Cc1nn(-c2ccccc2)c(=O)c2noc(C)c12 | -0.0422
41 | O=C(O)C(NS(=O)(=O)c1cccc2nsnc12)c1ccccc1 (stereo not given) | 0.0778
42 | COc1ccc(S(=O)(=O)N(CC(=O)N/N=C/c2ccccc2C(=O)O)c2ccccc2OC)cc1 | 0.515
43 | Cc1c(NC(=O)CSc2nnnn2-c2ccc(C(=O)O)cc2)c(=O)n(-c2ccccc2)n1C | 1.95
44 | CC(=O)OCCOCn1cnn2c(=O)c(Br)c(C)nc12 | 0.438
45 | COc1ccc(N=Nc2ccc(O)c(P(=O)(c3ccccc3)c3ccccc3)c2)cc1 | -0.282
46 | Cc1cc(Nc2ccc(Cl)cc2)nc(N2CCOCC2)n1 | -1.05
47 | CCC(=O)NNc1cc(=O)c2c(=O)n(C)c(=O)n(C)c2[nH]1 | 1.26
48 | CCN(CC)S(=O)(=O)c1cccc(C(=O)Nc2ccccc2)c1 | 0.179
49 | O=C(COc1ccccc1)N1CCc2ccccc2C1 | 0.0757
50 | O=C(CNCc1ccco1)Nc1cc(S(=O)(=O)N2CCOCC2)ccc1N1CCCC1 | -0.873
